From PubChem BioAssay
Results filed as inconclusive are left out. The source made the active and inactive calls.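 Rule for the calls, unless noted: active = normalized viability below 100% at a tested concentration; inactive = the rest.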

Columns and labels:
[1] = growth inhibition of DIPG glioma cells, dose response, cell-based, SU-DIPG-XVII, MIPE5.0, CellTiter-Glo, qHTS (AID 1347060; cut-off not given, nearly all actives have AC50 up to about 26 µM;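 note: cells exposed to compound for 48 hours before viability readout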); details: SU-DIPG-XVII viability, CellTiter-Glo ATP luminescence
[2] = growth inhibition of DIPG glioma cells, dose response, cell-based, SU-DIPG-XIII, MIPE4.0, CellTiter-Glo, qHTS (AID 1347061; cut-off not given, nearly all actives have AC50 up to about 37 µM;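 note: cells exposed to compound for 48 hours before readout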); details: SU-DIPG-XIII viability, CellTiter-Glo ATP luminescence
[3] = growth inhibition of DIPG glioma cells, dose response, cell-based, JHH-DIPG-1, MIPE4.0, CellTiter-Glo, qHTS (AID 1347062; cut-off not given, nearly all actives have AC50 up to about 27 µM;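 note: cells exposed to compound for two days before readout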); details: JHH-DIPG-1 viability, CellTiter-Glo ATP luminescence
[4] = growth inhibition of DIPG glioma cells, dose response, cell-based, SU-DIPG-IV, MIPE4.0, CellTiter-Glo, qHTS (AID 1347063; cut-off not given, nearly all actives have AC50 up to about 30 µM;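 note: compound exposure lasted 48 hours before the viability readout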); details: SU-DIPG-IV viability, CellTiter-Glo ATP luminescence
[5] = growth inhibition of DIPG glioma cells, dose response, cell-based, SU-DIPG-XIII, MIPE5.0, CellTiter-Glo, qHTS (AID 1347064; cut-off not given, nearly all actives have AC50 up to about 23 µM;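 note: cells exposed to compound for 48 hours before the viability read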); details: SU-DIPG-XIII viability, CellTiter-Glo ATP luminescence
[6] = viability loss in pontine glioma line – cell-based, SU-DIPG-XXV, MIPE5.0, CellTiter-Glo, qHTS, dose response (AID 1347065; cut-off not given, nearly all actives have AC50 up to about 26 µM;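 note: cells exposed to compound for 48 hours before ATP readout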); details: CellTiter-Glo ATP luminescence
[7] = SU-DIPG-VI glioma cell viability, MIPE4.0 library, CellTiter-Glo luminescence, qHTS (AID 1347066; cut-off not given, nearly all actives have AC50 up to about 30 µM;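 note: cells exposed to compound for 48 hours before readout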); details: CellTiter-Glo ATP luminescence
[8] = JHH-DIPG-1 glioma cell viability, MIPE5.0 library, CellTiter-Glo luminescence, qHTS (AID 1347067; cut-off not given, nearly all actives have AC50 up to about 26 µM;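 note: cells exposed to compound for 48 hours before readout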); details: JHH-DIPG-1 glioma viability, CellTiter-Glo ATP luminescence
[9] = SU-DIPG-XXV glioma cell viability, MIPE5.0 library, qHTS (AID 1347068; cut-off not given, nearly all actives have IC50 up to about 30 µM;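 for IC50: cells exposed to compound for 48 hours before viability readout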)
[10] = LFS_MB_P medulloblastoma growth inhibition, cell-based, chromothripsis tumors, cisplatin or BGB combos (AID 1671449; in the data active = inhibition above about 80%;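 note: cells exposed for 96 hours; 0% = vehicle DMSO and 100% = killing by high DMSO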); details: LFS_MB_P medulloblastoma cells
[11] = HDN33 neuroblastoma growth inhibition, cell-based, chromothripsis tumors, cisplatin or BGB combos (AID 1671450; in the data active = inhibition above about 80%;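 note: cells exposed to compound for four days; 0% = vehicle DMSO and 100% = cell killing by high DMSO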); details: HDN33 neuroblastoma cells, stronger effect = higher value
[12] = ICB984 medulloblastoma cell growth inhibition, synergistic combos for chromothripsis tumors, cisplatin or BGB combos (AID 1671451; call rule not given here;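 note: cells exposed for 96 hours before readout; 0% = vehicle DMSO and 100% = killing by high DMSO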); details: ICB984 medulloblastoma cells, drug combinations, stronger effect = higher value
[13] = HTB85 osteosarcoma cell growth inhibition, synergistic combos for chromothripsis tumors, BGB or cisplatin IC20 combos (AID 1671453; in the data active = inhibition above about 80%;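 note: cells exposed for 96 hours before readout; 0% = vehicle DMSO and 100% = high DMSO killing control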); details: HTB85 osteosarcoma cells, drug combinations, stronger effect = higher value
[14] = MDA-MB-436 breast carcinoma cell growth inhibition, synergistic combos for chromothripsis tumors, BGB or cisplatin combos (AID 1671458; call rule not given here;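 note: cells exposed for 96 hours; 0% = vehicle DMSO and 100% = killing by high DMSO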); details: MDA-MB-436 breast carcinoma growth inhibition, drug combinations, stronger effect = higher value
[15] = growth inhibition of BT084 medulloblastoma cells, cell-based, ICGC_MB145, cisplatin and BGB IC40 combos (AID 1671461; in the data active = inhibition above about 80%;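 note: cells exposed to drugs for 96 hours; 0% = vehicle DMSO and 100% = high DMSO full killing control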); details: drug combinations, stronger effect = higher value
[16] = growth inhibition of RCMB18 medulloblastoma cells, cell-based, cisplatin and BGB IC40 combos (AID 1671462; in the data active = inhibition above about 80%;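 note: cells exposed to compound for four days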); details: stronger effect = higher value
[17] = ovarian cancer cell viability with rucaparib, profiling panel, oncology-focused library, rucaparib conditional (AID 1508598); details: patient-derived ovarian cancer cells, CellTiter-Glo viability, 144 h, stronger effect = lower value

For `O=C(/C=C/c1ccc(CN(CCO)CCc2c[nH]c3ccccc23)cc1)NO`, which AC50 [1] is on record?
The AC50 was 525 nM (active).

What about the AC50 [2] of the same compound?
Its AC50 is 1180 nM (active).

What about the AC50 [3] of the same compound?
The AC50 was 235 nM (active).

What about the AC50 [4] of the same compound?
The AC50 was 935 nM (active).

And the AC50 [5]?
Its AC50 is 332 nM (active).

And the AC50 [6]?
Its AC50 is 295 nM (active).

What about the AC50 [7] of the same compound?
Its AC50 is 235 nM (active).

What about the AC50 [8] of the same compound?
The AC50 was 417 nM (active).

And the outcome [9]?
Its outcome is “inactive”.

What about the inhibition ([10]; at 0.5 µM, stronger effect = higher value) of the same compound?
Its inhibition is -16.3% (inactive).

What about the inhibition ([10]; measured here: combination with BGB IC20, at 0.005 µM) of the same compound?
The inhibition was -29.5%.

And the inhibition ([10]; measured here: combination with BGB IC40, at 0.005 µM)?
Its inhibition is -69.2%.

What about the inhibition ([10]; measured here: combination with BGB IC40, at 0.05 µM) of the same compound?
Its inhibition is -42.5%.

What about the inhibition ([10]; measured here: combination with cisplatin, at 0.5 µM, stronger effect = higher value) of the same compound?
The inhibition was -26.1%.

And the inhibition ([10]; measured here: combination with cisplatin, at 5 µM, stronger effect = higher value)?
The inhibition was 114%.

What about the inhibition ([11]; BGB combo, at 5 µM) of the same compound?
Its inhibition is 99.9%.

What about the inhibition ([11]; at 0.5 µM) of the same compound?
Its inhibition is 99.3% (active).

What about the inhibition ([11]; cisplatin combo, at 5 µM) of the same compound?
Its inhibition is 99.9%.

What about the inhibition ([11]; measured here: with BGB IC20 combination, at 0.5 µM) of the same compound?
Its inhibition is 98.5%.

And the inhibition ([11]; measured here: with cisplatin IC20 combination, at 0.5 µM)?
The inhibition was 99.7%.

What about the inhibition ([11]; single agent, at 5 µM) of the same compound?
The inhibition was 99.9%.

What about the inhibition ([12]; BGB IC20 combo, at 0.005 µM) of the same compound?
Its inhibition is 71.4%.

And the inhibition ([12]; BGB IC40 combo, at 0.005 µM)?
Its inhibition is 89.6%.

What about the inhibition ([12]; BGB IC40 combo, at 0.05 µM) of the same compound?
Its inhibition is 100%.

And the inhibition ([12]; at 0.5 µM)?
Its inhibition is -29.4% (inactive).

What about the inhibition ([12]; cisplatin combo, at 0.05 µM) of the same compound?
The inhibition was 101%.

And the inhibition ([12]; cisplatin combo, at 0.5 µM)?
The inhibition was -36.3%.

And the inhibition ([12]; cisplatin combo, at 5 µM)?
The inhibition was -4.27%.

What about the inhibition ([12]; measured here: 5 uM single agent, at 5 µM) of the same compound?
Its inhibition is 13.8%.

And the inhibition ([13]; at 0.5 µM)?
Its inhibition is 99.3% (active).

And the inhibition ([13]; measured here: with BGB IC20, at 0.5 µM)?
The inhibition was 98.7%.

And the inhibition ([13]; measured here: with BGB IC20, at 5 µM)?
The inhibition was 99.9%.

And the inhibition ([13]; measured here: with cisplatin IC20, at 0.5 µM)?
Its inhibition is 99.9%.

And the inhibition ([13]; measured here: with cisplatin IC20, at 5 µM)?
The inhibition was 99.9%.

And the inhibition ([13]; single agent, at 5 µM)?
Its inhibition is 99.9%.

And the inhibition ([14]; at 0.5 µM)?
Its inhibition is 63.3% (inactive).

And the inhibition ([14]; measured here: BGB combination, at 0.5 µM)?
The inhibition was 55.8%.

And the inhibition ([14]; measured here: BGB combination, at 5 µM)?
The inhibition was 59.7%.

What about the inhibition ([14]; measured here: cisplatin combination, at 0.5 µM) of the same compound?
Its inhibition is 60.4%.

What about the inhibition ([14]; measured here: cisplatin combination, at 5 µM) of the same compound?
Its inhibition is 75.3%.

What about the inhibition ([15]; at 0.5 µM) of the same compound?
Its inhibition is 98.5% (active).

And the inhibition ([15]; cisplatin combination, at 0.5 µM)?
Its inhibition is 101%.

And the inhibition ([15]; cisplatin combination, at 5 µM)?
The inhibition was 104%.

And the inhibition ([15]; measured here: BGB IC40 combination 0.05 uM, at 0.05 µM)?
The inhibition was 38.4%.

What about the inhibition ([15]; single agent, at 5 µM) of the same compound?
Its inhibition is 108%.

What about the inhibition ([16]; at 0.5 µM) of the same compound?
The inhibition was 82% (active).

What about the inhibition ([16]; cisplatin combo, at 5 µM) of the same compound?
The inhibition was 98.9%.

What about the inhibition ([16]; measured here: BGB IC40 combination, at 0.05 µM) of the same compound?
The inhibition was 6.39%.

And the inhibition ([16]; measured here: combination with cisplatin, at 0.5 µM)?
The inhibition was 90.4%.

And the inhibition ([16]; single agent, at 5 µM)?
Its inhibition is 96.9%.

What does the source list for `Cc1nc(Nc2n[nH]c3c2CN(C(=O)N[C@H](CN(C)C)c2ccccc2)C3(C)C)c2sccc2n1`?
AC50 [1]: 3720 nM (active); AC50 [2]: 10500 nM (active); AC50 [3]: 2090 nM (active); AC50 [4]: 2960 nM (active); AC50 [5]: 1180 nM (active); AC50 [6]: 2090 nM (active); AC50 [7]: 8330 nM (active); AC50 [8]: 2950 nM (active); IC50 [9]: 4170 nM (active); viability ([17]; at 0.000305 µM, OCI-C5x cells, with rucaparib 10 µM, 100% = cells with rucaparib alone): 107% (inactive); viability ([17]; at 0.000305 µM, OCI-C5x cells, without rucaparib): 125% (inactive); viability ([17]; at 0.000305 µM, OCI-P5x cells, with rucaparib 20 µM, 100% = cells with rucaparib alone): 108% (inactive); viability ([17]; at 0.000305 µM, OCI-P5x cells, without rucaparib): 104% (inactive); viability ([17]; at 0.00122 µM, OCI-C5x cells, with rucaparib 10 µM, 100% = cells with rucaparib alone): 112% (inactive); viability ([17]; at 0.00122 µM, OCI-C5x cells, without rucaparib): 126% (inactive); viability ([17]; at 0.00122 µM, OCI-P5x cells, with rucaparib 20 µM, 100% = cells with rucaparib alone): 102% (inactive); viability ([17]; at 0.00122 µM, OCI-P5x cells, without rucaparib): 108% (inactive); viability ([17]; at 0.00488 µM, OCI-C5x cells, with rucaparib 10 µM, 100% = cells with rucaparib alone): 106% (inactive); viability ([17]; at 0.00488 µM, OCI-C5x cells, without rucaparib): 106% (inactive); viability ([17]; at 0.00488 µM, OCI-P5x cells, with rucaparib 20 µM, 100% = cells with rucaparib alone): 85.5% (active); viability ([17]; at 0.00488 µM, OCI-P5x cells, without rucaparib): 84.6% (active); viability ([17]; at 0.0195 µM, OCI-C5x cells, with rucaparib 10 µM, 100% = cells with rucaparib alone): 107% (inactive); viability ([17]; at 0.0195 µM, OCI-C5x cells, without rucaparib): 66.6% (active); viability ([17]; at 0.0195 µM, OCI-P5x cells, with rucaparib 20 µM, 100% = cells with rucaparib alone): 68.4% (active); viability ([17]; at 0.0195 µM, OCI-P5x cells, without rucaparib): 66.2% (active); viability ([17]; at 0.0781 µM, OCI-C5x cells, with rucaparib 10 µM, 100% = cells with rucaparib alone): 90.6% (active); viability ([17]; at 0.0781 µM, OCI-C5x cells, without rucaparib): 73.2% (active); viability ([17]; at 0.0781 µM, OCI-P5x cells, with rucaparib 20 µM, 100% = cells with rucaparib alone): 59.9% (active); viability ([17]; at 0.0781 µM, OCI-P5x cells, without rucaparib): 60.2% (active); viability ([17]; at 0.313 µM, OCI-C5x cells, with rucaparib 10 µM, 100% = cells with rucaparib alone): 101% (inactive); viability ([17]; at 0.313 µM, OCI-C5x cells, without rucaparib): 88% (active); viability ([17]; at 0.313 µM, OCI-P5x cells, with rucaparib 20 µM, 100% = cells with rucaparib alone): 44.2% (active); viability ([17]; at 0.313 µM, OCI-P5x cells, without rucaparib): 48.5% (active); viability ([17]; at 1.25 µM, OCI-C5x cells, with rucaparib 10 µM, 100% = cells with rucaparib alone): 85.2% (active); viability ([17]; at 1.25 µM, OCI-C5x cells, without rucaparib): 95.2% (active); viability ([17]; at 1.25 µM, OCI-P5x cells, with rucaparib 20 µM, 100% = cells with rucaparib alone): 24.7% (active); viability ([17]; at 1.25 µM, OCI-P5x cells, without rucaparib): 39.9% (active); viability ([17]; at 5 µM, OCI-C5x cells, with rucaparib 10 µM, 100% = cells with rucaparib alone): 8.03% (active); viability ([17]; at 5 µM, OCI-C5x cells, without rucaparib): 10.2% (active); viability ([17]; at 5 µM, OCI-P5x cells, with rucaparib 20 µM, 100% = cells with rucaparib alone): 8.49% (active); viability ([17]; at 5 µM, OCI-P5x cells, without rucaparib): 4.16% (active)
